Screening data: PubChem, several laboratories
CSC inhib = blocks cancer stem cells. cancer stem cell-like cells viability, luminescence. inhibition, % at 7.5 µM. 300,000 tested, 1.1% active. AID 2717; in the data active means inhibition above about 75%; inconclusive means no clear call, values can overlap the other calls; tested in HMLE shEcad cells
Beta apoptosis = beta cell apoptosis inhibition | protection from apoptosis, % (no concentration beside the values) | INS-1E cytokine-induced death, ATP luminescence, 48 h; percent of positive-control rescue, neutral wells zero | 300,000 tested, 0.8% active;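 active means Every replicate reaches about 75%, or at least half do and their mean reaches it too, limit read from the data; inconclusive means At least half of replicates reach the limit but their mean does not; inactive means Under half of replicates reach the limit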;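 further: 0% = cytokine-treated negative control wells and 100% = positive control rescue; higher means more ATP so stronger rescue from cytokine killing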
MPTP inh = permeability transition pore inhibition. inhibition, % at 10 µM. AID 602449. isolated mouse mitochondria, Ca2+ swelling absorbance, 30 min. 360,000 tested, 1.4% active;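 active means inhibition of 50% or more, scaled per plate between neutral and stimulator controls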;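 further: 0% = DMSO wells given calcium and 100% = 1 mM EGTA wells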
Calb FLC = C. albicans growth modulation with fluconazole. 300,000 tested, 0.57% active. AID 1979. C. albicans CaCi-2 (fluconazole-resistant clinical isolate) + fluconazole, Alamar Blue growth, 48 h. growth inhibition, % (test concentration not listed);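 active means growth inhibition above about 58% in most replicates, limit read from the data, passing the limit was not always enough; inconclusive means exactly half the replicates above a set limit; inactive means most replicates below a set limit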;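 further: all wells also contain fluconazole at 8 µg/ml as a sub-toxic cotreatment; 0% = median of DMSO wells and 100% = median of geldanamycin control wells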
Mdm2 MdmX PPI = inhibitors of human Mdm2/MdmX interaction; SaOS-2 split-luciferase Mdm2/MdmX complementation, luminescence; inhibition, % at 8 µM; 330,000 tested, 3% active;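 active means inhibition of at least 50% at 8 µM in the primary screen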
Mdm2 MdmX conf = confirmation of human Mdm2/MdmX interaction inhibitors; shares compounds with Mdm2 MdmX PPI; Mdm2-MdmX binding, luminescent assay; inhibition, % at 8 µM; 10,000 tested, 55% active; AID 489028; in the data active means inhibition above about 40%
FLuc counter = counter-screen for Mdm2/MdmX inhibitors: full-length luciferase; shares compounds with Mdm2 MdmX PPI; 6,200 tested, 77% active; AID 504607; inhibition, % at 8 µM; SaOS-2 full-length luciferase counterscreen, luminescence;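 active means mean inhibition at 8 µM reaching about 37%, which flags the compound as non-specific, limit read from the data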;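 further: p53-null SaOS-2 cells with luciferase driven by a doxycycline-inducible promoter; compound on cells about two nights before reading with doxycycline added after day one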
* = called active by the depositor; ? = inconclusive; / = no result given; ! = not active in a repeat. Rows were chosen to be rich in hits. Some 4.8% of all compounds tested hit in one or more screens of this group.

SMILES | CSC inhib | Beta apoptosis | MPTP inh | Calb FLC | Mdm2 MdmX PPI | Mdm2 MdmX conf | FLuc counter
O=C(/C=C/c1c(F)cccc1Cl)c1ccc(O)cc1 | 67* | 4 | 37 | -4 | 100* | 97* | 32
CC(C)c1cc(C(=O)OCC(=O)NC2CC2)c(O)c(C(C)C)c1 | / | / | 0 | / | / | / | /
COCOc1ccc(/C=C/C(=O)c2c(OCOC)cc(OCOC)c(CC=C(C)C)c2O)cc1OCOC | -5 | -3 | 4 | -8 | 32 | / | /
Cc1[nH][nH]c(=O)c1C | -6 | -1 | 0 | / | 1 | / | /
CCCCCCCCN1C(=O)[C@H](CC(=O)NCCCC)C[C@@]2(C(=O)OC)CC(C)(C)CC=C12 | / | / | -2 | / | / | / | /
COc1ccc(N(C(=O)Cc2cccs2)C(C(=O)NC2CCCC2)c2ccncc2)cc1OC (configuration not stated) | -7 | -1 | 1 | -1 | 17 | / | /
CC1(C)C(=O)N(c2ccccc2)C1c1ccccc1O (configuration not stated) | ? | -3 | 0 | 13 | 59* | 46* | 75*
OC(CNCc1ccc(Cl)cc1)COc1ccccc1 (configuration not stated) | 2 | -4 | 1 | -7 | 10 | / | /
COc1ccc(C(=O)NNC(=O)c2ccc3ccccc3n2)cc1 | 49 | 59 | -1 | / | 63* | 53* | 53*
COc1nc(-c2cccs2)cc(-c2ccc(C)cc2)c1C#N | 49 | -1 | 2 | 8 | 52* | 55* | 67*
O=C(c1[nH]c(C(F)(F)F)nc1-c1ccccc1)N1CCN(C(=O)C2CCCO2)CC1 (configuration not stated) | / | / | 1 | / | / | / | /
Cc1nc(NC(=O)/C=C/c2ccccc2)sc1C(=O)Nc1ccc(Cl)cc1 | -11 | 3 | -3 | 27 | 50* | 40 | 53*
COc1cccc(C(O)c2nc(-c3cc(F)cc(F)c3)cs2)c1 (configuration not stated) | / | / | 2 | / | / | / | /
Cc1cc(Cl)c(C)c(S(=O)(=O)Oc2ccccc2NC(=O)CCC(=O)O)c1Cl | -12 | 4 | 0 | / | -12 | / | /
c1ccc(/N=C2\N=C(Nc3ccccn3)c3ccccc32)nc1 | 52 | 103* | 1 | 1 | 72* | 5 | /
COc1cc(N(C(=O)Cc2cccs2)C(C(=O)NC2CCCCC2)c2ccc(C)cc2)ccc1-n1cnnn1 (configuration not stated) | 0 | 16 | 0 | 9 | 84* | 19 | /
Cc1ccn2c(NC3CCCC3)c(-c3ccccn3)nc2c1 | 62 | 16 | 1 | -24 | 74* | 43* | 43*
CCCNC(=O)c1ccc(S(=O)(=O)c2ccc(OC)cc2)c([N+](=O)[O-])c1 | 6 | -22 | 3 | 0 | 87* | 53* | 19
Cc1cc(C)c2nc(-c3ccccn3)cc(C(=O)NCc3ccc(S(N)(=O)=O)cc3)c2c1 | 23 | 7 | 0 | 30 | 54* | -3 | /
COc1ccc(-c2cc(C(F)(F)F)nc(SCc3cccc(C(=O)O)c3)n2)cc1 | -4 | -8 | 6 | 62 | 10 | / | /
O=C(Nc1ccc2c(c1)CCC2)C1CCN(c2c3c(nc4ncnn24)CCC3)CC1 | / | 10 | 4 | 32 | 42 | / | /
CCOc1ccc(CNC(=O)C2CCN(c3nnc(C)c4c(C)n(-c5ccc(C)cc5)nc34)CC2)cc1 | 5 | 24 | 0 | -15 | 87* | 40* | 40*
CCCCCCCCCCOC(=O)Cn1c(COc2ccc(OC)cc2)[n+](C)c2ccccc21 | 103*! | 114* | -2 | -11 | 85* | 76* | 21
COC(=O)[C@@]12C[C@@H](CC(=O)N3CCCC3)C(=O)N(Cc3ccc4c(c3)OCO4)C1=CCC(C)(C)C2 | / | / | 0 | / | / | / | /
CN1CCC(NCCC(c2ccc(F)cc2)c2ccc(Cl)cc2)CC1 (configuration not stated) | 35 | 22 | 4 | -2 | 100* | 98* | 59*
SMILES | CSC inhib | Beta apoptosis | MPTP inh | Calb FLC | Mdm2 MdmX PPI | Mdm2 MdmX conf | FLuc counter
COc1ccc(C(=O)C(=O)N2CCN(C(=O)OCc3ccccc3)CC2)cc1 | / | / | -2 | / | / | / | /
O=C(Nc1ccc(F)cc1)C(CCc1ccccc1)N1CCN(c2cccc(C(F)(F)F)n2)CC1 (configuration not stated) | / | / | 3 | / | / | / | /
COc1ccc(-n2nnnc2C(c2ccnc3ccccc23)N2CCN(C/C=C/c3ccccc3)CC2)cc1 (configuration not stated) | / | / | 0 | / | / | / | /
O=C(Nc1ccc(CN2CCS(=O)(=O)CC2)cc1)c1ccc(C(F)(F)F)cc1 | -2 | -5 | 5 | 1 | 51* | 8 | /
COc1ccc(C)cc1NS(=O)(=O)c1ccc(NC(=O)CN(c2cc([N+](=O)[O-])ccc2C)S(C)(=O)=O)cc1 | 93* | 112* | -1 | 10 | 70* | 63* | 51*
COc1ccc(S(=O)(=O)N2CCC(C(=O)N(CC(C)C)C3CCS(=O)(=O)C3)CC2)cc1OC (configuration not stated) | -5 | -1 | -1 | -2 | 17 | / | /
COc1ccc(CCNC(=O)c2cc3c(=O)n4cccc(C)c4nc3n(CCCN3CCOCC3)c2=N)cc1 | 11 | 27 | -1 | -4 | 65* | 17 | /
Cc1cc2[nH]c(=O)c(=O)[nH]c2cc1S(=O)(=O)N1CCN(c2cccc(C)c2C)CC1 | / | -1 | -1 | 4 | 14 | / | /
CC1CCN(Cc2nnnn2-c2cccc([N+](=O)[O-])c2)CC1 | 2 | -6 | 0 | 5 | 12 | / | /
C=CC[n+]1c(-c2ccc(C)cc2)csc1Nc1c(C)n(C)n(-c2ccccc2)c1=O | 5 | / | 1 | -27 | 17 | / | /
O=S(=O)(Nc1ccc(F)cc1Cl)c1ccc(-c2cnc(C3CC3)o2)cc1 | / | / | 10 | -2 | 56* | 61* | 66*
Cn1nnnc1Sc1ncnc2scc(-c3ccsc3)c12 | / | -4 | 0 | / | 100* | 85* | 53*
CCn1cc([N+](=O)[O-])c(C(=O)Nc2nc(-c3ccc(C)cc3)c(C)s2)n1 | 102* | -19 | -1 | ? | 55* | 32 | /
COc1ccc(Nc2ccnc3ccccc23)cc1 | -6 | 18 | 0 | -6 | 65* | 57* | 34
CCc1cc2cc3c(cc2nc1SCC(=O)Nc1c[nH]c(=O)[nH]c1=O)OCO3 | 13 | 1 | 1 | 15 | 30 | / | /
O=C(NC(=S)Nc1cc(C(F)(F)F)ccc1N1CCOCC1)c1sc2ccccc2c1Cl | 35 | 8 | 0 | -5 | 50* | 19 | /
CCNc1nc(NC(C)C)nc(SCCOC(=O)c2ccccc2)n1 | -4 | 5 | 6 | 41 | 19 | / | /
Cc1ccc(/C=C/C(=O)c2ccccc(=O)c2O)c(C)c1 | 2 | 70 | 4 | 92* | 67* | 61* | 19
O=C(/C=C/[C@H]1O[C@@H](n2ccc(=O)[nH]c2=O)[C@H](O)[C@@H]1O)N1CCN(Cc2ccc(F)cc2)CC1 | / | / | 0 | / | / | / | /
Cc1ccc(-c2nc3c4ccccc4ccn3c2Cc2ccsc2)cc1 | / | / | 0 | / | / | / | /
